This is a sample that favours compounds with a hit; in the whole collection about 1.2% have one here.
NPSR antagonist: antagonists of human neuropeptide S receptor cAMP signaling; Potency, µM (doses to about 38.3 µM), most hits filed as inhibitors; 1% of 220,000 active; CHO-NPSR cells, cAMP TR-FRET, antagonist mode; Q6W5P4; note: nearly all actives have a fitted effect of over 50% in size
GALK inhibitor: inhibitors of human galactokinase; P51570; 0.007% of 270,000 active; Purified GALK, Kinase-Glo residual ATP luminescence; Potency, µM (doses to about 57.5 µM), actives largely listed as inhibitors
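Luminescence from leftover ATP (Ultra-Glo luciferase/luciferin) served as read-out after a 1 h room-temperature reaction of 5 nM GALK with 35 uM ATP and 100 uM galactose.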
TrxR1 substrate: rat thioredoxin reductase 1 substrate activity | O89049 | purified TrxR1 substrate turnover, NADPH consumption readout | Potency, µM (series often up to 114 µM) | 0.01% of 390,000 active | AID 588456; note: nearly all actives have a fitted effect of over 50% in size
Target sequence (O89049 whole entry, looked up): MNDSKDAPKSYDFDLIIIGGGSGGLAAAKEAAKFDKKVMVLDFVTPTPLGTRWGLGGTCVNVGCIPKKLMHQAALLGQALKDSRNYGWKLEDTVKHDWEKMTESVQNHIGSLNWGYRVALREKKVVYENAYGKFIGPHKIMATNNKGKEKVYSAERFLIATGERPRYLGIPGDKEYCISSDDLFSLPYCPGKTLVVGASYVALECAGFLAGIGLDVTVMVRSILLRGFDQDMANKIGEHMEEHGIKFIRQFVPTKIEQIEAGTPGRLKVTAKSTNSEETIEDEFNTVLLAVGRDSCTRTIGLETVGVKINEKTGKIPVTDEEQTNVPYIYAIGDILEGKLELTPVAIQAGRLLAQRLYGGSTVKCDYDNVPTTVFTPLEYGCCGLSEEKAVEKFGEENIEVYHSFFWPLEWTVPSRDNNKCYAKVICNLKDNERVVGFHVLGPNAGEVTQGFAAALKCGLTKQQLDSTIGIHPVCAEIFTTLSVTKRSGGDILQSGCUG
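Rat TrxR1, dispensed at 90 nM, was prereduced with 400 uM NADPH (final) for 5 min at ~22 deg C, then incubated with compound 15 min before 400 uM selenite. A first-read NADPH fluorescence drop versus no-compound background flagged substrates.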
TrxR1 inh: inhibitors of rat thioredoxin reductase 1 | recombinant rTrxR1, NADPH fluorescence consumption, selenite substrate | 1% of 390,000 active | Potency, µM (series often up to 114 µM), hits mostly inhibitors; note: nearly all actives have a fitted effect of over 65% in size
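Rat TrxR1 (90 nM in the dispensed reagent) was pre-reduced with 400 uM NADPH for 5 min at room temperature, then incubated with compound for 15 min. After 400 uM selenite was added, NADPH fluorescence (Ex 340/Em 450 nm) was followed for 8 min.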
Numbers stand for hits; – = inactive; ? = inconclusive; · = no result shown; ! = repeats disagree; [ ] = dose if it differs, or a comment. Calls come from the whole dose curve; as a rule, active = well fitted curve in the direction sought with a large enough effect; inconclusive = small, poorly fitted or top-dose-only effect, or another doubt; inactive = no such curve, though single readings can be large; an effect the other way counts as inactive or inconclusive.

SMILES	NPSR antagonist	GALK inhibitor	TrxR1 substrate	TrxR1 inh
COc1ccc2c(c1)c1c(c(=O)n(-c3ccccc3C)c(=O)n1Cc1cccc(C(F)(F)F)c1)n2C	·	·	–	–
Cc1ccc(S(=O)(=O)CCC(=O)N2CCN(c3ccc(Cl)cc3)CC2)cc1	–	–	–	50µM
Cc1ccc(C)c(N(C)S(=O)(=O)c2ccc3[nH]cc(C(=O)NC4CCCC4)c(=O)c3c2)c1	·	·	–	–
NC(=O)Nc1ccc(/C=C2\C=Cc3ccccc32)cc1	·	·	–	–
CCNC(=O)C/C(C)=N/NC(=O)C12CC3CC(CC(C3)C1)C2	–	·	–	25.1µM
CC1CCc2c(cc(-c3ccccc3)n2-c2ccc(C(=O)NC(C)C)cc2)C1 (stereo unspecified)	·	·	–	–
CSC1=C(C#N)C(c2ccccc2Cl)C2=C(CCCC2=O)N1 (stereo unspecified)	–	–	·	·
COc1ccc(C(C)=O)cc1COC(=O)c1cc(C)oc1C	–	–	–	10µM
COc1cc(CN2CCN(C(=O)CC(C)C)CC2)cc(OC)c1OC	–	–	–	–
COCc1[nH]c(=S)c(C#N)cc1C(=O)OC	–	–	–	14µM
O=C(/C=C/c1ccccc1Cl)c1ccccc(=O)c1O	10µM	·	–	35.5µM
O=C(O)CC/C(=N\Nc1ccc(S(=O)(=O)N2CCCC2)cc1[N+](=O)[O-])c1cccs1	–	–	–	–
CNc1ccc(/C=C2\C=Cc3ccccc32)cc1I	·	·	–	–
CCOC(=O)c1c(C)oc2c1c(C(c1cccnc1)N1CCCCC1)c(O)c1ccccc12 (stereo unspecified)	–	–	–	7.1µM
Cc1ccc(CNC(=O)CCS(=O)(=O)c2ccc(Br)s2)o1	–	–	–	8.9µM
CCCc1nc2c(=O)n(C)c(=O)nc-2n(C)n1	7.94µM	1.78µM	?	–
COc1ccc(NC(=O)C2C3C=CC(C3)C2C(=O)O)cc1 (stereo unspecified)	–	–	–	–
CC(C)CC(C(=O)NCCc1ccccc1)N1Cc2ccccc2C1=O (stereo unspecified)	·	·	–	–
O=C(CCNc1ccc(Br)cc1)c1cccc([N+](=O)[O-])c1	–	–	–	16µM
Clc1ccc2nc[nH]c2c1	·	·	–	?
CCC(O)c1nc2ccccc2n1CCOc1cc(C)cc(C)c1 (stereo unspecified)	·	·	–	–
N#C/C(=C\c1ccc([N+](=O)[O-])o1)c1nc2ccccc2[nH]1	3.98µM	–	–	2.82µM
CCNC(=O)C/C(C)=N/NC(=O)C1CCCCC1	–	–	–	–
COc1ccc(C(=O)n2nc(-c3ccco3)nc2NCc2cccs2)cc1	·	·	–	22µM
CCOc1ccc(NC(=S)NC(=O)/C=C/c2ccco2)cc1	·	–	–	–
SMILES	NPSR antagonist	GALK inhibitor	TrxR1 substrate	TrxR1 inh
COCC(C)OC(=O)/C(C#N)=C\c1coc2ccc(C)cc2c1=O (stereo unspecified)	–	–	–	28µM
O=C(CCc1ccccc1)c1ccc2c(c1)OCCCO2	–	–	–	–
Cc1ccc(S(=O)(=O)Cc2ccc(C(=O)O)o2)cc1	–	–	–	25.1µM
Cc1ccnc2cc(Cl)c(Cl)cc12	·	·	–[0.0914 µM]	–
C(C#CCCCCCCCCC[n+]1ccccc1)#CCCCCCCCCC[n+]1ccccc1	·	–	–	56µM
O=C(Nc1ccc(Cc2ccncc2)cc1)c1cccc([N+](=O)[O-])c1	–	–	–	–
O=C(/C=C/c1ccco1)NC(=S)Nc1cccc(C(=O)O)c1	·	–	–	39.8µM
CCOC(=O)C(C)Nc1ncnc2onc(C)c12 (stereo unspecified)	·	·	–[2.29 µM]	–
O=C(CC(c1ccco1)S(=O)(=O)c1ccccc1)c1ccc(F)cc1 (stereo unspecified)	–	–	–	50µM
Cc1ccc(S(=O)(=O)CCC(=O)N(CCCN2CCOCC2)c2nc3ccccc3s2)cc1	·	·	–	28µM
CN1c2cccc3cccc(c23)N(C)C1(C)C	–	–	–	–
COc1cc2c(C(=O)N3CCN(c4ccc(C)cc4)C(C)C3)cn(CC(C)C)c(=O)c2cc1OC (stereo unspecified)	·	·	–	–
CCOC(=O)C[C@H]1c2cc(F)ccc2S(=O)(=O)N1Cc1cc(OC)c(OC)c(OC)c1	·	·	–	–
CC(=O)OCCN(C)c1cc(SC(C)C)c2nonc2c1[N+](=O)[O-]	–	–	–	3.2µM
Cn1cc(CCNC(=O)CC2C(=O)NCCN2Cc2cccc(Oc3ccccc3)c2)cn1 (stereo unspecified)	–	–	–	25µM
CSc1nnc(NC(=O)c2nc(S(=O)(=O)Cc3ccccc3F)ncc2Cl)s1	·	–	–	39.8µM
CCN(CC)c1ccc(/C=C/C(=O)c2cccnc2)cc1	?	–	–	–
COC(=O)CSc1[nH]c2ccc(F)cc2c1[N+](=O)[O-]	–	–	–	35.5µM
